The nature of assay [1]: NCI Yeast Anticancer Drug Screen. Data for the rad50 strain (AID 155).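 Further: 0% = growth of vehicle-only cultures of the same strain.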 As to conditions: S. cerevisiae rad50 strain growth inhibition, active compounds read high; at 50.0 µM unless noted. The procedure, abridged: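 Cells are treated with compound, grown, and their growth is then scored against vehicle-only cultures of the same repair-deficient yeast strain.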
A short description of assay [2]: NCI Yeast Anticancer Drug Screen. Data for the mec2-1 strain (AID 157). The following applies: S. cerevisiae mec2-1 strain, active compounds read high; at 50.0 µM unless noted. The method in brief:
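mec2-1 yeast strain, carrying an alteration in DNA damage repair or cell cycle control, was exposed to compounds; growth inhibition was measured relative to vehicle-treated controls.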

Assay [3] can be described thus: NCI Yeast Anticancer Drug Screen. Data for the sgs1 mgt1 strain (AID 161).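 Further: 0% = growth of cultures given vehicle only.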 As to conditions: S. cerevisiae sgs1 mgt1 strain, active compounds read high; at 50.0 µM unless noted. The procedure, abridged: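 This yeast growth screen uses a strain with defined DNA-repair lesions; compound-treated growth is compared with vehicle-treated growth.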
Assay [4] can be described thus: NCI Yeast Anticancer Drug Screen. Data for the cln2 rad14 strain (AID 165).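 Further: 0% = growth equal to vehicle treated cultures.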 As to conditions: S. cerevisiae cln2 rad14 strain, active compounds read high; at 50.0 µM unless noted. The procedure, abridged:
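Yeast carrying cln2 and rad14 alterations (cell cycle control and DNA damage repair) were exposed to compounds. Growth inhibition was measured against vehicle-treated controls.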

Assay [5] is described as follows: NCI Yeast Anticancer Drug Screen. Data for the bub3 strain (AID 167). As to conditions: S. cerevisiae bub3 mutant strain, active compounds read high; at 50.0 µM unless noted. The procedure, abridged: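 Part of a panel of yeast mutants defective in DNA damage repair or cell cycle regulation. Each strain is grown with compound, and inhibition is calculated relative to solvent-treated cultures.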

Assay [6] in a line: NCI Yeast Anticancer Drug Screen. Data for the mlh1 rad18 strain (AID 175). The following applies: S. cerevisiae mlh1 rad18 strain growth inhibition, active compounds read high; at 50.0 µM unless noted. The procedure, abridged: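 Growth inhibition of the yeast strain was measured after compound exposure and expressed relative to vehicle-treated controls. The strain carries defined defects in DNA damage repair.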

Each structure is given as a SMILES string. Compounds without any hit were thinned out: in the full panel of roughly 79,000, 15% have a hit. Values without a mark were called inactive. The source made the active and inactive calls. No stated cut-off is given here; in the data, active means growth inhibition above about 70%; inactive means the rest.

With `Cc1c(SC(Cl)(Cl)Cl)cc([N+](=O)[O-])c(N(C)C)c1[N+](=O)[O-]`, the growth inhibition is 13.5% in assay [1]; 24.9% in assay [2]; 34.6% in assay [3]; -43.9% in assay [4]; 6.45% in assay [5]; 10% in assay [6].
With `Cc1cccc(NC(=O)OC/C=C/c2ccccc2)c1`, the growth inhibition in assay [1] was 10.3%; in assay [2] it was 70.5% (active); in assay [3] it was 53.5%; in assay [4] it was 0.65%; in assay [5], 31.4%; in assay [6] it was 4.95%.
In the case of `Cc1cc([N+](=O)[O-])c(Nc2ccc(C)c(Cl)c2)c([N+](=O)[O-])c1`, the growth inhibition in assay [1] is 8.15%; in assay [2], 36.7%; in assay [3], 29.6%; in assay [4], -8.05%; in assay [5], 52.1%; in assay [6], 33.6%.
As to `CCOC(=O)c1ccc(NC2Oc3cc4c(cc3C(c3cc(OC)c(OC)c(OC)c3)C2C)OCO4)cc1` (stereo not given), the growth inhibition was -1.6% in assay [1]; -15.5% in assay [2]; -2.65% in assay [3]; 11.4% in assay [4]; -9.8% in assay [5]; -9.55% in assay [6].
Turning to `Cc1ccc(Cl)cc1NC(=O)Nc1ccccc1Cl`, the growth inhibition in assay [1] was 11.5%; in assay [2], 12.2%; in assay [3] it was 6.05%; in assay [4], -12.2%; in assay [5], 8.85%; in assay [6] it was -11%.
With `CC1(C)N=C(Oc2cc(Cl)cc(Cl)c2)NC(=S)N1`, the growth inhibition in assay [1] was 11.8%; in assay [2], -8.3%; in assay [3] it was 24%; in assay [4], 21.2%; in assay [5] it was 7%; in assay [6], 24%.
Regarding `CN(/C(=C/C(=O)c1ccccc1)C(=O)c1ccccc1)/C(=C/C(=O)c1ccccc1)C(=O)c1ccccc1`, the growth inhibition was -27.4% in assay [1]; 3.2% in assay [2]; -0.95% in assay [3]; -5.25% in assay [4]; -4.5% in assay [5]; 26.8% in assay [6].
For the compound `COc1cc(C2c3cc4c(cc3OC(N3CCOCC3)C2C)OCO4)cc(OC)c1O` (stereo not given), the growth inhibition in assay [1] is -17.1%; in assay [2], -25.8%; in assay [3], -23.3%; in assay [4] it was -12.5%; in assay [5], -8.95%; in assay [6] it was -8%.
With `CS1(C)=Nc2c([N+](=O)[O-])cc([N+](=O)[O-])cc2S(=O)(=O)N=1`, the growth inhibition in assay [1] is -9.9%; in assay [2], -12.1%; in assay [3], -1.3%; in assay [4], -15.9%; in assay [5], -5%; in assay [6] it was 6.55%.
With `COC1OC(CI)C(O)C(O)C1O` (stereo not given), the growth inhibition was -6.05% in assay [1]; 2.4% in assay [2]; -4.45% in assay [3]; -24.2% in assay [4]; 37.8% in assay [5]; -16.7% in assay [6].
In the case of `CC(=O)C(CCC#N)(CCC#N)C(C)=O`, the growth inhibition in assay [1] was -18.6%; in assay [2] it was -24.6%; in assay [3] it was -4.8%; in assay [4] it was -5.95%; in assay [5] it was -1.45%; in assay [6], -16.1%.
In the case of `O=C1CCCC2CCCC(=O)N12`, the growth inhibition in assay [1] was -1.35%; in assay [2], -0.85%; in assay [3] it was -0.4%; in assay [4], 8.9%; in assay [5], 1%; in assay [6] it was -9.7%.
`CCCCN1C(=O)NC(Cc2ccccc2)C1=O` (stereo not given): the growth inhibition in assay [1] was -13.2%; in assay [2] it was -1.35%; in assay [3], -13.2%; in assay [4], 4.95%; in assay [5], -1.9%; in assay [6], -12.5%.
For the compound `CSC1=NC(C(N)=O)C(N)N1C` (stereo not given), the growth inhibition was -3.1% in assay [1]; -16.4% in assay [2]; 6.3% in assay [3]; 17.4% in assay [4]; 1.35% in assay [5]; 12% in assay [6].
`Cc1cc2nc3c(=O)[nH]c(=O)nc-3n(C/C=N/NC(N)=S)c2cc1C`: the growth inhibition in assay [1] was 5.75%; in assay [2], -7.65%; in assay [3] it was -5.05%; in assay [4], -45.1%; in assay [5] it was -12.8%; in assay [6] it was -2.7%.
With `CC1(C)C2CC(O)C1CCC2=O` (stereo not given), the growth inhibition in assay [1] is -4.15%; in assay [2], -16.2%; in assay [3] it was -33.8%; in assay [4], 6%; in assay [5], -21%; in assay [6] it was -35.5%.
For the compound `Cc1nc(-c2ccc(N=Cc3ccc(N4CCC5(CCCCC5)CC4)cc3)cc2)cs1`, the growth inhibition in assay [1] is 25%; in assay [2] it was -2.05%; in assay [3], 15.7%; in assay [4], 18.6%; in assay [5], 6.1%; in assay [6] it was -3%.
Regarding `COC(=O)C(=O)C(C(=O)C=C(C)C)C(=O)C(=O)Nc1ccc(C)cc1C` (stereo not given), the growth inhibition in assay [1] is -4.9%; in assay [2], -17.5%; in assay [3], -3.55%; in assay [4] it was 11.2%; in assay [5], -18.6%; in assay [6], -29.6%.
Regarding `CC(C)(O)C1CC(=O)C(C)(C2C(O)CC3(C)C4CC=C5C(CCC(O)C5(C)C)C4(C)C(=O)CC23C)O1` (stereo not given), the growth inhibition in assay [1] was 65%; in assay [2], 63%; in assay [3] it was 45%; in assay [4], 42.9%; in assay [5], 56.1%; in assay [6], 47.6%.
Take `COc1ccc(-n2cnc3c2NC(C)(C)N=C3C(N)=O)c(OC)c1`: the growth inhibition is -17.8% in assay [1]; -30.1% in assay [2]; -36.1% in assay [3]; 24.9% in assay [4]; -10.2% in assay [5]; -23.2% in assay [6].

The record behind these values is PubChem BioAssay (NCI).
